Experimental findings from PubChem BioAssay are described below.

Results filed as inconclusive are left out. Activity calls are given as the source filed them.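 Rule for the calls, unless noted: active = response below a set limit, under 55% cells CD8-positive and vesicle-bound, and CD8 cells' 90th-percentile brightness under 279; inactive = the rest.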

Broadly, the inhibition is the change of the read-out against control, counted positive when it falls.

Test [1] can be described thus: yeast TOR pathway RPL19A-GFP modulators, primary screen, cell-based, S. cerevisiae, multiplex flow cytometry (AID 1862; in the data active = percent of DMSO control GFP below about 86%;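 note: lower values mimic rapamycin by blocking the RPL19A rise seen in DMSO cells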). As to conditions: S. cerevisiae RPL19A-GFP strain, flow cytometry fluorescence, 3 h; at 10 µM; stronger effect = lower value. A general note: A flow cytometer gives signals particle by particle.
The nature of test [2]: modulators of MEP2-GFP levels in yeast, primary screen, S. cerevisiae, multiplex flow cytometry (AID 1867;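 active = GFP response, as percent of the DMSO control, above the screen-wide mean plus 3 SD, about 139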;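 note: median GFP channel fluorescence of barcode-gated MEP2-GFP cells measured by flow cytometry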). The settings on record: S. cerevisiae MEP2-GFP strain, 3 h, at 10 µM, stronger effect = higher value, 100% means same as DMSO wells.
The nature of test [3]: modulators of CIT2-GFP expression in yeast, primary screen, S. cerevisiae, GFP fusion, multiplex flow cytometry (AID 1870;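 active = percent response above a set limit, the screen-wide mean plus 3 SD, cut at about 130% in these data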;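 note: barcoded CIT2-GFP strain pooled with four other GFP strains with rapamycin as positive control; median GFP fluorescence per well over plate mean of DMSO wells so 100% = DMSO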). The settings on record: 3 h, at 10 µM, stronger effect = higher value.
Test [4] in a line: modulators of LAP4-GFP expression in yeast, primary screen, S. cerevisiae, multiplex flow cytometry (AID 1873;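 active = GFP signal, as percent of the solvent control, above the screen mean plus 3 SD, about 149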). As to conditions: 3 h, at 10 µM, stronger effect = higher value.
A short description of test [5]: modulators of AGP1-GFP expression in yeast TOR pathway, primary screen, cell-based, multiplex flow cytometry, S. cerevisiae (AID 1887;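 active = GFP signal above the screen-wide mean plus 3 SD, that is over about 124.5% of the solvent control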;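 note: AGP1-GFP fusion strain of S. cerevisiae within a five-strain barcoded multiplex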). As to conditions: 3 h, at 10 µM, stronger effect = higher value.
Test [6] in a line: inhibitors of CD8+ T cell-vesicle binding, pilot screen, LFA-1/ICAM-1 modulator project, MLPCN validation set, flow cytometry (AID 2523).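 For vesicle binding response: mean PE anti-B7-1 fluorescence of CD8+ cells relative to row control; 100% = QL9-loaded vesicles with DMSO vehicle in the same plate row.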 As to conditions: 2C mouse CD8+ T cells, at 7 µM, stronger effect = lower value; double positive events: measured here: CD8+/vesicle+ event percentage.
For test [7], the target named is Integrin beta-1 (Homo sapiens) + Integrin alpha-4 (Homo sapiens) (UniProt P13612+P05556). In words: inhibition of HUTS-21 binding to VLA-4, pilot screen, VLA-4 allosteric modulator project, U937 cells, HUTS-21 mAb, flow cytometry, validation set (AID 2674;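 active = inhibition above 50%, about 3 SD of the validation set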;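 note: antibody binding induced by the VLA-4 ligand LDV present at three times its Kd; 0% = LDV ligand with antibody and no compound and 100% = antibody without LDV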). The settings on record: HUTS-21 LIBS mAb binding, at 6.7 µM, stronger effect = higher value, binding induced by LDV ligand.
Integrin beta-1 (Homo sapiens) + Integrin alpha-4 (Homo sapiens), sequence (P05556 whole entry, looked up): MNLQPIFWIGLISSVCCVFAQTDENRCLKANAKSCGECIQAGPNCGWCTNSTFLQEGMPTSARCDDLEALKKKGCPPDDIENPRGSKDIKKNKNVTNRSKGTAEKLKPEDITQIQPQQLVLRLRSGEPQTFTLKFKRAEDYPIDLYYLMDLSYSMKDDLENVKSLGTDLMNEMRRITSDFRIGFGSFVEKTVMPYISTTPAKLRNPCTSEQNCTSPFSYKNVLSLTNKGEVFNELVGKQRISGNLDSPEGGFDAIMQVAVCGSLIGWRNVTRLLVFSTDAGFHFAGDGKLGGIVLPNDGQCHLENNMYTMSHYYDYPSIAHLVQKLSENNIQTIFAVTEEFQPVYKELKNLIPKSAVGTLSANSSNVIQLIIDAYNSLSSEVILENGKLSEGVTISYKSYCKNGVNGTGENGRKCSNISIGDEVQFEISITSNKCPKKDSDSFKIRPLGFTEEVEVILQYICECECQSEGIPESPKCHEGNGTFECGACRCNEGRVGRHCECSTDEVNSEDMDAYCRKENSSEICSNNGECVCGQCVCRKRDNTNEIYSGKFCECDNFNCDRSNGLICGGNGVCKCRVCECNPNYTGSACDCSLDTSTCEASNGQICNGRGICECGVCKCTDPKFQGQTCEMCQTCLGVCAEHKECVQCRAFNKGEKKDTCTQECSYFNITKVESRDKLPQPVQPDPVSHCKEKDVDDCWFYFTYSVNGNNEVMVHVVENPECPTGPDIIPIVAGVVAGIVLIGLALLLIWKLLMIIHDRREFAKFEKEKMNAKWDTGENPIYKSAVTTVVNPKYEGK
Integrin beta-1 (Homo sapiens) + Integrin alpha-4 (Homo sapiens), sequence (P13612 whole entry, looked up): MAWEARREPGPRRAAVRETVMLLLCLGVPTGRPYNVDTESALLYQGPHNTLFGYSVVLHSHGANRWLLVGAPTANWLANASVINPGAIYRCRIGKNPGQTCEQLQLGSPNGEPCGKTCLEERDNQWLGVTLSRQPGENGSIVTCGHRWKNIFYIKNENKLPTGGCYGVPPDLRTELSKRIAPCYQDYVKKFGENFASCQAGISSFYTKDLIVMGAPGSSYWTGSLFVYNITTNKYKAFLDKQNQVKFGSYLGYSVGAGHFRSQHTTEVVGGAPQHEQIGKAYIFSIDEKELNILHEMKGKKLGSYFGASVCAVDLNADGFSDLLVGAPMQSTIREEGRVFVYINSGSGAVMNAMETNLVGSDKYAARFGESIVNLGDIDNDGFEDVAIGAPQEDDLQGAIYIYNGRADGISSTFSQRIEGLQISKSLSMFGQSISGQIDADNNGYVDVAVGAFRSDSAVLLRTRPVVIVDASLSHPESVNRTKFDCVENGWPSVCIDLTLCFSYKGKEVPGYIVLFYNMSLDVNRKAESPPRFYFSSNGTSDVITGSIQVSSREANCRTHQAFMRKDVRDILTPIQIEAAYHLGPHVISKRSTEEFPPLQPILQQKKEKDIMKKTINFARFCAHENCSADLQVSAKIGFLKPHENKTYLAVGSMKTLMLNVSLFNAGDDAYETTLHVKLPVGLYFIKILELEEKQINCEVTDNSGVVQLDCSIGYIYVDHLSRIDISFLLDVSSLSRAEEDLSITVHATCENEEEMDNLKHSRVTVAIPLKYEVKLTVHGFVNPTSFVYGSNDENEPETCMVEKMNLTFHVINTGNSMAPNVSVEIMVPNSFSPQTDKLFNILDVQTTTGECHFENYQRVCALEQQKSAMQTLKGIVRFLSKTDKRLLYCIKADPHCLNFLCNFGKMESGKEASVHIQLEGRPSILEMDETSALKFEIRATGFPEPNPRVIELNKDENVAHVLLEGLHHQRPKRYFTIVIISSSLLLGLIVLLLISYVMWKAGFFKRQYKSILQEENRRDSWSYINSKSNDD

Test [8] is described as follows: superoxide lowering in aged yeast cells, pilot screen, validation compound set (AID 2706;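 active = superoxide response below 65% of plate, a cut near 3 SD across the whole screen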;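 note: yeast exposed to compound for one week at 30 degrees C before staining; 100% = mean of all compound wells on the same plate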). The settings on record: S. cerevisiae aging, superoxide DHE fluorescence; at 10 µM; stronger effect = lower value.
The target of test [9] is Beta-adrenergic receptor kinase 1 (Homo sapiens) (UniProt P25098). In words: GRK2 binders displacing RNA aptamer, biochemical, validation, human GRK2, bead flow cytometry (AID 488806;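 active = aptamer binding inhibition above 30%, about 3 SD of noise from non-fluorescent compounds; inactive = inhibition at or below 30%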). The settings on record: bead-bound GRK2, FAM-aptamer displacement, at 10 µM, stronger effect = higher value.
Beta-adrenergic receptor kinase 1 (Homo sapiens), sequence (P25098 whole entry, looked up): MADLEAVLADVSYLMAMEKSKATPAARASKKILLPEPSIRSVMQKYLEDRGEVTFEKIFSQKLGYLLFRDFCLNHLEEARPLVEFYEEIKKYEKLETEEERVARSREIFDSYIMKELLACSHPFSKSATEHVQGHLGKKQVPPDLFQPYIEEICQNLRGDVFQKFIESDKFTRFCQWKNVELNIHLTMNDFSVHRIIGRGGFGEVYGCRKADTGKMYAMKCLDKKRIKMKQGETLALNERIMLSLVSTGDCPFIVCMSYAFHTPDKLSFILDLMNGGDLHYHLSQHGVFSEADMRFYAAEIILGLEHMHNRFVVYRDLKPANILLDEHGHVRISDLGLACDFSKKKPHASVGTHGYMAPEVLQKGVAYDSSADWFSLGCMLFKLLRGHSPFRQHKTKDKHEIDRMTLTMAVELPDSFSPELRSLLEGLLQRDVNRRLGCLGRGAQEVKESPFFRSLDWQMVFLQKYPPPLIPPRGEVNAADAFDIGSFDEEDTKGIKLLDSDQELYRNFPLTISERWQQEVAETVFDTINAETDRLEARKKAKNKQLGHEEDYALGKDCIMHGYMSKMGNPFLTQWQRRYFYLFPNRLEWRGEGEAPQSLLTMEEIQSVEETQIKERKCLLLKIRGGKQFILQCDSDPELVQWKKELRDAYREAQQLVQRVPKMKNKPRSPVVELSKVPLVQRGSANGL
For test [10], the target named is Beta-2 adrenergic receptor (Homo sapiens) (UniProt P07550). Nature of the test: beta2AR agonists driving receptor internalization, pilot screen, cell-based, FAP fluorogen, flow cytometry, validation set (AID 504459;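 active = percent response above 42, roughly 3 SD of non-fluorescent test compounds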;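 note: agonist-driven loss of surface beta2AR via internalization measured by FAP dye flow cytometry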). The settings on record: Am2.2-beta2AR cells, FAP surface receptor flow cytometry; at 10 µM; stronger effect = higher value.
Beta-2 adrenergic receptor (Homo sapiens), sequence (P07550 whole entry, looked up): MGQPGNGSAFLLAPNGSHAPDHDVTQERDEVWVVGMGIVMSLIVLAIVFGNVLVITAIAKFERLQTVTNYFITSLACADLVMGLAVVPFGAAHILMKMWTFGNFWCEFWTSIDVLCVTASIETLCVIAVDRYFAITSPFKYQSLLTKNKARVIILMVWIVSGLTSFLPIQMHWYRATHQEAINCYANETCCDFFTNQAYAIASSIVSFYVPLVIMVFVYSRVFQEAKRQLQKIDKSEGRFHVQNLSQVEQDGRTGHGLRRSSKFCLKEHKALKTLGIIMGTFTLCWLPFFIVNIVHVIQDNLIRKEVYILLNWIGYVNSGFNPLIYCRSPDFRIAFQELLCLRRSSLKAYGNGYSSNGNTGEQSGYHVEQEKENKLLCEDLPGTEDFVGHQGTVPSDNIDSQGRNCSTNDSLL
Test [11] has as its target AP-2 complex subunit beta (Homo sapiens) (UniProt P63010). Nature of the test: inhibitors of arrestin peptide binding to AP2, pilot screen, biochemical, validation set, GST-AP2 beads, flow cytometry (AID 504541;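 active = inhibition above 54%, about 3 SD of non-fluorescent compounds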;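 note: AP2 carries R879A mutation and is captured from E. coli lysate; bead-bound FITC arrestin peptide fluorescence measuring arrestin peptide binding to AP2; 0% = DMSO wells and 100% = excess unlabeled arrestin peptide control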). The settings on record: FITC arrestin peptide, at 10 µM, stronger effect = higher value, AP2 beta2 appendage fragment, R879A mutant.
Test [12] can be described thus: yeast V-ATPase proton transport modulators, S. cerevisiae, pHLuorin, HTS validation (AID 504600; in the data active = response above about 15%;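 note: plate controls were DMSO for no effect and reference compound for full effect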). The settings on record: S. cerevisiae pHLuorin cytosolic pH, at 10 µM, stronger effect = higher value.
For test [13], the system named is anti-desmoglein-3 scFv antibody binding to human DSG3. In words: inhibitors of anti-DSG3 scFv binding to DSG3, pilot screen, biochemical, validation compound set, bead-based, flow cytometry (AID 588368;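 active = binding below the plate cutoff, the plate median minus 3 SD, with a reading above zero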;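 note: signal is the median channel fluorescence of bead-bound GFP antibody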). The settings on record: Protein G beads, DSG3-Fc, scFv-GFP binding, at 10 µM, stronger effect = lower value.
Test [14] can be described thus: inhibitors of fungal efflux pumps CDR1, CDR2, MDR1, pilot screen, validation compound set, multiplex, phenotypic (AID 588506;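 active = efflux inhibition above 0.42, the validation set average plus 4 SD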;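 note: Nile Red retained in cells so higher fluorescence means more efflux inhibition; 0 = negative control wells and 1 = enniatin B 25 µM full block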). The settings on record: S. cerevisiae pump-expressing triplex, Nile Red efflux flow cytometry; at 10 µM; stronger effect = higher value; the pumps come from Candida albicans.
For test [15], the target named is ATP-binding cassette sub-family B member 6 (Homo sapiens) (UniProt Q9NP58). Nature of the test: ABCB6 transporter inhibitors, pilot screen, K562-ABCB6 cells, flow cytometry, validation set (AID 588550;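 active = inhibition above the screen-wide mean plus 3 SD, about 51%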;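 note: 0% = DMSO wells and 100% = benzethonium chloride 70 µM positive control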). As to conditions: K562-ABCB6 porphyrin accumulation, 1 h, at 10 µM, stronger effect = higher value.
ATP-binding cassette sub-family B member 6 (Homo sapiens), sequence (Q9NP58 whole entry, looked up): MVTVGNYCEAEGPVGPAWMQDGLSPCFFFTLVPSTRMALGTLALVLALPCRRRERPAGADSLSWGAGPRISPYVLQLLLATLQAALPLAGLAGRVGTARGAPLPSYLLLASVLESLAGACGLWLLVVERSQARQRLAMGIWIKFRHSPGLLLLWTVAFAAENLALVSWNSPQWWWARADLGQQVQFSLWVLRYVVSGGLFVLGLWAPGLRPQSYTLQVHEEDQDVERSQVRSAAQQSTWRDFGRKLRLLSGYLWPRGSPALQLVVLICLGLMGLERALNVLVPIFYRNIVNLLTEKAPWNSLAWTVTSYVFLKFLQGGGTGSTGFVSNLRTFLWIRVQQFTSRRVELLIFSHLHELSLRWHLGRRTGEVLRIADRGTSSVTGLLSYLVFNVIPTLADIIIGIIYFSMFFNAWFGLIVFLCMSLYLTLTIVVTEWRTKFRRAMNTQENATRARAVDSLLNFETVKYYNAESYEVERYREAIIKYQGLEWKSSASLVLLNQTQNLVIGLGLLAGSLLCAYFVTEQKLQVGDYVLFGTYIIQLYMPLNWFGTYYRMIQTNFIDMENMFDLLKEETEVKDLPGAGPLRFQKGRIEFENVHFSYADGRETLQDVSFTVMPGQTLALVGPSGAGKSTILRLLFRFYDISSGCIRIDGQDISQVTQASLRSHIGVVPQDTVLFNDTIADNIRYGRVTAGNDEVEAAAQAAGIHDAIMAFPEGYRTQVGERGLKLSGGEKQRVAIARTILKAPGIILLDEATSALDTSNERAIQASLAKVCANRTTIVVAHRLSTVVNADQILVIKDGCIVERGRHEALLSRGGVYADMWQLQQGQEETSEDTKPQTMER
Test [16] in a line: promoters of myeloid differentiation in arrested cells, primary screen, cell-based, GFP/MAC1 double positive, flow cytometry, validation set (AID 588685;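 active = differentiation response of at least 50%, scaled between solvent and reference control, from cells with both markers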;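 note: compound exposure lasts four days before antibody staining and flow analysis; 0% = DMSO wells and 100% = 5 µM fulvestrant positive control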). As to conditions: ER-HoxA9 marrow cells, stronger effect = higher value, normalized: vehicle 0, fulvestrant 100.

AP-2 complex subunit beta (Homo sapiens), sequence (P63010 whole entry, looked up, the tested form may be a part, one chain of several): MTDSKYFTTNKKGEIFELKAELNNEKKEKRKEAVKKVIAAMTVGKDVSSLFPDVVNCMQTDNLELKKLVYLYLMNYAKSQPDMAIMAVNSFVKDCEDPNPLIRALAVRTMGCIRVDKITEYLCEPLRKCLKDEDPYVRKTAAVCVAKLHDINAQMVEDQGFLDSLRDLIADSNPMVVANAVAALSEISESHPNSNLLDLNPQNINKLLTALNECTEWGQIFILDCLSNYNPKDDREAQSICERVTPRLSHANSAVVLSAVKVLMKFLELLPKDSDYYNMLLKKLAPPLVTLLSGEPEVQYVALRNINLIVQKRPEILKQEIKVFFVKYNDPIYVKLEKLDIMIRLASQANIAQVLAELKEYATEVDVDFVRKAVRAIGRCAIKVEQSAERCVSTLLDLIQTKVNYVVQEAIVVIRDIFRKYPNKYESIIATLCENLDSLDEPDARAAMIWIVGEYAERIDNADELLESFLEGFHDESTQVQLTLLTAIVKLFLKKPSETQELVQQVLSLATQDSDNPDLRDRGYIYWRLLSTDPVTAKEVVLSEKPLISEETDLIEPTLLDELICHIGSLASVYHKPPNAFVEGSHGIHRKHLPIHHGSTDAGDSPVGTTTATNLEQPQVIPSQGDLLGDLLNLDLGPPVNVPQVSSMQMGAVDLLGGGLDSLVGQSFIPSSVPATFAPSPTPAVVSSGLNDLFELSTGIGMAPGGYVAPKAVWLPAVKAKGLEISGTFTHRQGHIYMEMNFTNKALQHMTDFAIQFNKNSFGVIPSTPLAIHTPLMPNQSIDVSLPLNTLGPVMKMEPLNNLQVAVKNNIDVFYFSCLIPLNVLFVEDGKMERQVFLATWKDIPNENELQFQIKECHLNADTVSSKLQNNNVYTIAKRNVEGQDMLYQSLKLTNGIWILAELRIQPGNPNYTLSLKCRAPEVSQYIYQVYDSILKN

With `CC(C)(C)OC(=O)NCCC(=O)Oc1ccc2ccc(=O)oc2c1`, the percent of DMSO control GFP in [1] is 100% (inactive). Also, the GFP response vs DMSO was 91.9% (inactive) in test [2] and 76% (inactive) in [4]. Also, the percent response of DMSO control in [3] is 98.6% (inactive). Further, the GFP response, % of DMSO in test [5] is 84% (inactive). The double positive events in test [6] stood at 56.1%. Also, the vesicle binding response in [6] is 238% (inactive). The inhibition in [7] is -1.79% (inactive); in test [11], 17.2% (inactive); in test [15], 3% (inactive). In [8], the superoxide response (% of plate) is 101% (inactive). The aptamer binding inhibition in [9] was 4% (inactive). The response in [10] is 7.52% (inactive); in test [12] it was 7.71% (inactive). In addition, in [13], the binding (% of control) is 101% (inactive). In addition, the efflux inhibition (fraction of control) in test [14] was 0.05 (inactive). Moreover, in [16], the differentiation response is -12% (inactive).

Take `Cc1coc2cc3oc(=O)c(CCC(=O)O)c(C)c3cc12`: the percent of DMSO control GFP in [1] is 95.4% (inactive). For the same molecule, the GFP response vs DMSO is 101% (inactive) in test [2] and 147% (inactive) in test [4]. Moreover, in test [3], the percent response of DMSO control was 92% (inactive). In addition, the GFP response, % of DMSO in [5] is 86.8% (inactive). In [6], this molecule returned a double positive events of 58.9%. In test [6], the vesicle binding response was 223% (inactive). Besides, the results for the inhibition in test [7], in [11] and in test [15] were -11.3% (inactive), 20.5% (inactive) and 6% (inactive), respectively. Further, in test [8], the superoxide response (% of plate) is 109% (inactive). Further, in test [9], the aptamer binding inhibition is 1% (inactive). The response is -0.85% (inactive) in [10] and -3.3% (inactive) in test [12]. Besides, in test [13], the binding (% of control) is 106% (inactive). Further, in test [14], the efflux inhibition (fraction of control) was -0.17 (inactive). For the same molecule, the differentiation response in test [16] was -2.4% (inactive).

On to `O=C1[C@@H]2CSCN2C(=O)CN1Cc1ccc(F)cc1`, for which the percent of DMSO control GFP in test [1] was 107% (inactive). Besides, the GFP response vs DMSO in [2] was 95.2% (inactive); in test [4], 82% (inactive). The percent response of DMSO control in test [3] was 106% (inactive). Besides, the GFP response, % of DMSO in test [5] was 94.8% (inactive). For the same molecule, the double positive events in test [6] was determined as 61.3%. Further, the vesicle binding response in test [6] was 235% (inactive). Also, the inhibition in test [7] is -3.16% (inactive); in test [11], -4.78% (inactive); in test [15], 6% (inactive). The superoxide response (% of plate) in test [8] was 111% (inactive). Moreover, the aptamer binding inhibition in test [9] was 2% (inactive). Besides, the results for the response in test [10] and in test [12] were 5.93% (inactive) and -2.17% (inactive), respectively. Moreover, the binding (% of control) in test [13] is 83.8% (inactive). The efflux inhibition (fraction of control) in [14] is -0.21 (inactive). The differentiation response in test [16] is -21.6% (inactive).

For the molecule `CN1C2CCC1CC(OC(c1ccccc1)c1ccccc1)C2` (stereo not given), the percent of DMSO control GFP in test [1] was 101% (inactive). Further, the GFP response vs DMSO in [2] was 96.2% (inactive); in [4] it was 99.9% (inactive). For the same molecule, in test [3], the percent response of DMSO control was 108% (inactive). For the same molecule, the GFP response, % of DMSO in test [5] was 98% (inactive). The molecule also gave a double positive events in [6] of 64.3%. Moreover, the vesicle binding response in [6] was 247% (inactive). In addition, the inhibition in test [7] was 19.3% (inactive); in [11], -19% (inactive); in [15], -11% (inactive). In addition, the superoxide response (% of plate) in test [8] is 93% (inactive). Also, the aptamer binding inhibition in test [9] is -8% (inactive). Besides, the response was 8.88% (inactive) in test [10] and 1.18% (inactive) in [12]. In test [13], the binding (% of control) is 98.4% (inactive). For the same molecule, in [14], the efflux inhibition (fraction of control) is -0.1 (inactive). Also, the differentiation response in test [16] was 26.6% (inactive).

`COc1cc2c3c(c1)C(C)CC(C)(C)N3C(=O)C2=O` (stereo not given): the percent of DMSO control GFP in test [1] is 92.4% (inactive). Moreover, the GFP response vs DMSO in test [2] was 122% (inactive); in test [4], 79.2% (inactive). Besides, the percent response of DMSO control in [3] is 110% (inactive). Further, in [5], the GFP response, % of DMSO was 94.7% (inactive). Besides, in test [6], the double positive events turned out to be 58.1%. The vesicle binding response in test [6] was 199% (inactive). The inhibition in [7] is 15.2% (inactive); in [11], 0.2% (inactive); in test [15] it was 12% (inactive). For the same molecule, the superoxide response (% of plate) in [8] is 99% (inactive). Moreover, the aptamer binding inhibition in test [9] is 89% (active). The response in [10] is 2.87% (inactive); in test [12] it was 1.61% (inactive). Moreover, the binding (% of control) in [13] is 105% (inactive). The efflux inhibition (fraction of control) in test [14] was 0.37 (inactive). In test [16], the differentiation response is 1.64% (inactive).
